Source: PubChem BioAssay (NCATS)
Records with an inconclusive call do not appear. Entries that show only a call come without a potency. Values without a mark were called inactive. Calls of active or inactive are those of the source. Calls follow the shape of the dose curve; as a rule, active = well fitted curve in the direction sought with a large enough effect; inconclusive = small, poorly fitted or top-dose-only effect, or another doubt; inactive = no such curve, though single readings can be large; an effect the other way counts as inactive or inconclusive.

How the values were obtained:
MKL-1 = experiment: qHTS assay to identify novel small-molecules to repurpose for Merkel cell carcinoma treatment (AID 1296009); conditions: MCC and control cell lines, CellTiter-Glo viability, 72 h; series mostly up to 46 µM; also: nearly all actives have a fitted effect of over 60% in size
In short: (§1)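 Cell viability, measured as CellTiter-Glo luminescence, was normalized between DMSO and no-cell wells. The cells had been exposed to 8- or 11-point compound dilutions for 72 hr at 37 degree celsius.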

MKL-2 = experiment: as above; conditions: MCC and control cell lines, CellTiter-Glo viability, 72 h; series mostly up to 46 µM
In short: as §1

NIH3T3 = experiment: as above; conditions: MCC and control cell lines, CellTiter-Glo viability, 72 h; at 44.8 µM (top of the series) unless noted
In short: as §1

UISO = experiment: as above; conditions: MCC and control cell lines, CellTiter-Glo viability, 72 h; series mostly up to 46 µM
In short: as §1

WaGa = experiment: as above; conditions: MCC and control cell lines, CellTiter-Glo viability, 72 h; series mostly up to 46 µM
In short: as §1

C33A = experiment: Primary qHTS to identify gynecologic anti-cancer compounds using libraries of approved drugs and bioactive compounds (AID 1345084); conditions: Gynecologic cancer cell panel viability, ATPlite luminescence, 48 h; series mostly up to 57.5 µM; also: nearly all actives have a fitted effect of over 55% in size
In short: (§2)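 Five-point cytotoxicity, 48 h drug exposure at 37 C, 5% CO2, on cells seeded 16 h beforehand. ATP content read by ATPlite luminescence.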

CAOV3 = experiment: as above; conditions: Gynecologic cancer cell panel viability, ATPlite luminescence, 48 h; series mostly up to 57.5 µM
In short: as §2

CASKI = experiment: as above; conditions: Gynecologic cancer cell panel viability, ATPlite luminescence, 48 h; series mostly up to 57.5 µM
In short: as §2

Es-2 = experiment: as above; conditions: Gynecologic cancer cell panel viability, ATPlite luminescence, 48 h; series mostly up to 57.5 µM
In short: as §2

HeLa = experiment: as above; conditions: Gynecologic cancer cell panel viability, ATPlite luminescence, 48 h; series mostly up to 57.5 µM
In short: as §2

Hek293T = experiment: as above; conditions: Gynecologic cancer cell panel viability, ATPlite luminescence, 48 h, control line for the selectivity index; series mostly up to 57.5 µM
In short: as §2

JEG-3 = experiment: as above; conditions: Gynecologic cancer cell panel viability, ATPlite luminescence, 48 h; series mostly up to 57.5 µM
In short: as §2

OV90 = experiment: as above; conditions: Gynecologic cancer cell panel viability, ATPlite luminescence, 48 h; series mostly up to 57.5 µM
In short: as §2

PA-1 = experiment: as above; conditions: Gynecologic cancer cell panel viability, ATPlite luminescence, 48 h; series mostly up to 57.5 µM
In short: as §2

SKOV3 = experiment: as above; conditions: Gynecologic cancer cell panel viability, ATPlite luminescence, 48 h; series mostly up to 57.5 µM
In short: as §2

Tov-21-G = experiment: as above; conditions: Gynecologic cancer cell panel viability, ATPlite luminescence, 48 h; series mostly up to 57.5 µM
In short: as §2

Tov112D = experiment: as above; conditions: Gynecologic cancer cell panel viability, ATPlite luminescence, 48 h; series mostly up to 57.5 µM
In short: as §2

astro = experiment: Drug repurposing screens with cells derived from glioblastoma tumor samples (AID 1345199); conditions: viability, ATP luminescence, 48 h; series mostly up to 45.9 µM; also: nearly all actives have a fitted effect of over 40% in size; also: potency is read from the fitted curve at half-maximal effect
In short: (§3)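 Primary testing used CD133+ neurospheres from four GBM patients, seven concentrations, 48 h exposure and ATP-based viability; confirmation added three slower-growing patient lines.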

[1] = as above; conditions: GBM patient neurospheres viability, ATP luminescence, 48 h
In short: as §3

[2] = at 45.9 µM (top of the series), tumour line B
[3] = at 45.9 µM (top of the series), tumour line D
[4] = at 46.1 µM (top of the series), tumour line C

Q: Which Potency (MKL-1) does the source give for `O=C(NC(Cc1cc(=O)[nH]c2ccccc12)C(=O)O)c1ccc(Cl)cc1` (centres undefined) here?
A: inactive

Q: What about the Potency (MKL-2) of the same compound?
A: inactive

Q: What about the outcome (NIH3T3) of the same compound?
A: inactive

Q: What about the Potency (UISO) of the same compound?
A: inactive

Q: And the Potency (WaGa)?
A: inactive

Q: And the Potency (C33A)?
A: inactive

Q: And the Potency (CAOV3)?
A: inactive

Q: And the Potency (CASKI)?
A: inactive

Q: And the Potency (Es-2)?
A: inactive

Q: What about the Potency (HeLa) of the same compound?
A: inactive

Q: What about the Potency (Hek293T) of the same compound?
A: inactive

Q: What about the Potency (JEG-3) of the same compound?
A: inactive

Q: What about the Potency (OV90) of the same compound?
A: inactive

Q: And the Potency (PA-1)?
A: inactive

Q: And the Potency (SKOV3)?
A: inactive

Q: And the Potency (Tov-21-G)?
A: inactive

Q: And the Potency (Tov112D)?
A: inactive

Q: What about the Potency (astro) of the same compound?
A: inactive

Q: Which Potency (MKL-1) does the source give for `CN(C)C(=O)COC(=O)Cc1ccc(OC(=O)c2ccc(N=C(N)N)cc2)cc1` here?
A: inactive

Q: And the Potency (MKL-2)?
A: inactive

Q: What about the outcome (NIH3T3) of the same compound?
A: inactive

Q: What about the Potency (UISO) of the same compound?
A: inactive

Q: What about the Potency (WaGa) of the same compound?
A: inactive

Q: And the Potency (C33A)?
A: inactive

Q: And the Potency (CAOV3)?
A: inactive

Q: And the Potency (CASKI)?
A: inactive

Q: And the Potency (Es-2)?
A: inactive

Q: And the Potency (HeLa)?
A: inactive

Q: And the Potency (Hek293T)?
A: inactive

Q: And the Potency (JEG-3)?
A: inactive

Q: What about the Potency (OV90) of the same compound?
A: inactive

Q: And the Potency (PA-1)?
A: inactive

Q: And the Potency (Tov-21-G)?
A: inactive

Q: What about the Potency (Tov112D) of the same compound?
A: inactive

Q: What about the activity, negative = cell killing [1, 2] of the same compound?
A: -12.3%

Q: And the activity, negative = cell killing [1, 3]?
A: 2.44%

Q: And the activity, negative = cell killing [1, 4]?
A: -19.5%

Q: And the Potency (astro)?
A: inactive

Q: For `Oc1ccc(OCc2ccccc2)cc1`, which Potency (MKL-1) is on record?
A: inactive

Q: What about the Potency (MKL-2) of the same compound?
A: inactive

Q: And the outcome (NIH3T3)?
A: inactive

Q: What about the Potency (UISO) of the same compound?
A: inactive

Q: What about the Potency (WaGa) of the same compound?
A: inactive

Q: And the Potency (C33A)?
A: inactive

Q: And the Potency (CAOV3)?
A: inactive

Q: What about the Potency (CASKI) of the same compound?
A: inactive

Q: What about the Potency (Es-2) of the same compound?
A: inactive

Q: And the Potency (HeLa)?
A: inactive

Q: What about the Potency (Hek293T) of the same compound?
A: inactive

Q: And the Potency (JEG-3)?
A: inactive

Q: What about the Potency (OV90) of the same compound?
A: inactive

Q: What about the Potency (PA-1) of the same compound?
A: inactive

Q: And the Potency (SKOV3)?
A: inactive

Q: What about the Potency (Tov-21-G) of the same compound?
A: inactive

Q: What about the Potency (Tov112D) of the same compound?
A: inactive

Q: And the activity, negative = cell killing ([1]; at 20 µM (top of the series), tumour line C)?
A: 4.55%

Q: What about the activity, negative = cell killing ([1]; at 21.2 µM (top of the series), tumour line B) of the same compound?
A: -21.3%

Q: And the Potency (astro)?
A: inactive

Q: For `CC(C)c1ccc2c(c1)c(SC(C)(C)C)c(CC(C)(C)C(=O)O)n2Cc1ccc(Cl)cc1`, which Potency (MKL-1) is on record?
A: inactive

Q: What about the Potency (MKL-2) of the same compound?
A: inactive

Q: What about the outcome (NIH3T3) of the same compound?
A: inactive

Q: And the Potency (UISO)?
A: inactive

Q: What about the Potency (WaGa) of the same compound?
A: inactive

Q: Which Potency (MKL-1) does the source give for `COc1cc2c(cc1OC)C1CC(=O)C(CC(C)C)CN1CC2` (centres undefined) here?
A: inactive

Q: What about the Potency (MKL-2) of the same compound?
A: inactive

Q: And the outcome (NIH3T3)?
A: inactive

Q: And the Potency (UISO)?
A: inactive

Q: And the Potency (WaGa)?
A: inactive

Q: For `Cc1cc2c(s1)Nc1ccccc1N=C2N1CCN(C)CC1`, which Potency (MKL-1) is on record?
A: inactive

Q: And the Potency (MKL-2)?
A: inactive

Q: What about the outcome (NIH3T3) of the same compound?
A: inactive

Q: And the Potency (UISO)?
A: inactive

Q: And the Potency (WaGa)?
A: inactive

Q: What about the Potency (C33A) of the same compound?
A: inactive

Q: What about the Potency (CASKI) of the same compound?
A: inactive

Q: And the Potency (Es-2)?
A: inactive

Q: And the Potency (HeLa)?
A: inactive

Q: And the Potency (Hek293T)?
A: inactive

Q: And the Potency (JEG-3)?
A: inactive

Q: And the Potency (OV90)?
A: inactive

Q: What about the Potency (PA-1) of the same compound?
A: inactive

Q: What about the Potency (SKOV3) of the same compound?
A: inactive

Q: What about the Potency (Tov-21-G) of the same compound?
A: inactive

Q: What about the Potency (Tov112D) of the same compound?
A: inactive

Q: What about the activity, negative = cell killing [1, 2] of the same compound?
A: -20.2%

Q: What about the activity, negative = cell killing [1, 3] of the same compound?
A: -20.6%

Q: And the activity, negative = cell killing [1, 4]?
A: -6.39%

Q: And the Potency ([1]; tumour line A)?
A: 12.6 µM (active)

Q: And the Potency (astro)?
A: inactive

Q: Which Potency (MKL-1) does the source give for `CC(=O)Nc1ccc(O)cc1` here?
A: inactive

Q: And the Potency (MKL-2)?
A: inactive

Q: And the outcome (NIH3T3)?
A: inactive

Q: What about the Potency (UISO) of the same compound?
A: inactive

Q: And the Potency (WaGa)?
A: inactive

Q: And the Potency (C33A)?
A: inactive

Q: What about the Potency (CASKI) of the same compound?
A: inactive

Q: What about the Potency (Es-2) of the same compound?
A: inactive

Q: What about the Potency (HeLa) of the same compound?
A: inactive

Q: What about the Potency (Hek293T) of the same compound?
A: inactive

Q: What about the Potency (JEG-3) of the same compound?
A: inactive

Q: And the Potency (OV90)?
A: inactive

Q: What about the Potency (PA-1) of the same compound?
A: inactive

Q: And the Potency (Tov-21-G)?
A: inactive

Q: And the Potency (Tov112D)?
A: inactive

Q: And the activity, negative = cell killing [1, 2]?
A: -10.5%

Q: What about the activity, negative = cell killing [1, 3] of the same compound?
A: -3.31%

Q: And the activity, negative = cell killing ([1]; at 46 µM (top of the series), tumour line A)?
A: -25.4%

Q: What about the activity, negative = cell killing [1, 4] of the same compound?
A: -7.56%

Q: And the Potency (astro)?
A: inactive
